According to PubChem BioAssay:
Calls of active or inactive are those of the source.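 Rule for the calls: active = hit in primary screen, with calcium signal over 5 SD above buffer well mean in both duplicates; inactive = the rest.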

assay: nonspecific calcium rise without TRPC4 – cell-based, HEK293 mu-opioid receptor line, counter-screen for TRPC4 activator project, confirmation (AID 449723); conditions: HEK293 mu-opioid cells, Fluo-4 calcium fluorescence, at 10 µM;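 note: counter screen cells carry the mu-opioid receptor alone and lack TRPC4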

Q: Which outcome does the source give for Cc1ccsc1C(=O)C1CCCN(Cc2ccccc2O)C1 (stereo not drawn) here?
A: inactive

Q: For COc1ccc(C[C@@H]2c3cc(O)c(OC)cc3CCN2C)cc1O, which outcome is on record?
A: inactive

Q: With CCC1=Nc2cc(C(=O)N3CCC4(CC3)OCCO4)ccc2Sc2ccc(C)cc21 as the compound, how does the outcome read?
A: inactive

Q: With Cc1ccc(CN2C3CCCC2CC(NC(=S)NCc2ccccc2)C3)cc1 (stereo not drawn) as the compound, how does the outcome read?
A: inactive

Q: Which outcome does the source give for COc1ccc(Br)cc1CN1CCN(C(=O)Cc2ccccc2)CC1 here?
A: inactive

Q: Which outcome does the source give for CC(C)CN(CC(C)C)c1ccc(C=C2C(=O)NC(=S)NC2=O)cc1[N+](=O)[O-] here?
A: inactive

Q: For CCOC(=O)C1(CCc2ccccc2)CCN(Cc2cccc3c2OCO3)CC1, which outcome is on record?
A: inactive

Q: With COc1ccc(CN2CCCC(C(=O)c3sccc3C)C2)cc1O (stereo not drawn) as the compound, how does the outcome read?
A: inactive

Q: With CCN1CCN(Cc2cc(Br)ccc2O)CC1 as the compound, how does the outcome read?
A: inactive

Q: For CCN(CC)c1ccc([N+](=O)[O-])c2cccnc12, which outcome is on record?
A: inactive

Q: With CN(CCOc1ccc(C=C2C(=O)NC(=O)NC2=O)cc1)c1ccccn1 as the compound, how does the outcome read?
A: inactive

Q: For CCN(CC)CC(=O)Nc1ccc(Cl)cc1C(=O)c1ccccc1, which outcome is on record?
A: inactive

Q: For COc1cccc(O)c1CN1CCCC(C(=O)c2sccc2C)C1 (stereo not drawn), which outcome is on record?
A: inactive

Q: Which outcome does the source give for CCC1=Nc2cc(C(=O)N3CCC4(CC3)OCCO4)ccc2Sc2ccc(Br)cc21 here?
A: inactive

Q: Which outcome does the source give for COc1ccc2[nH]cc(CCN(C)C)c2c1 here?
A: inactive

Q: With CC(=O)OC1(c2ccccc2)CCN(C2CCCCC2)CC1C (stereo not drawn) as the compound, how does the outcome read?
A: inactive

Q: With CCOC(=O)C1(c2ccccc2)CCN(CC(=O)Nc2ccc(C)cc2)CC1 as the compound, how does the outcome read?
A: inactive

Q: With COc1ccc(O)c(CN2CCCC(C(=O)c3sccc3C)C2)c1 (stereo not drawn) as the compound, how does the outcome read?
A: inactive

Q: Which outcome does the source give for Clc1ccc(OCC#CCN2CCCC2)cc1 here?
A: inactive

Q: Which outcome does the source give for O=C(c1cccc(C(F)(F)F)c1)C1CCCN(Cc2ccccc2O)C1 (stereo not drawn) here?
A: inactive

Q: Which outcome does the source give for CCOC(=O)C1(CCc2ccccc2)CCN(Cc2ccco2)CC1 here?
A: inactive

Q: Which outcome does the source give for Nc1ccccc1-[n+]1c(-c2ccccc2)cc(-c2ccccc2)cc1-c1ccccc1 here?
A: inactive

Q: With CCc1nccc2c1[nH]c1ccccc12 as the compound, how does the outcome read?
A: inactive

Q: Which outcome does the source give for CCOC(=O)C(O)(c1ccc(NC(=S)NC(=O)c2ccc(Cl)cc2Cl)c(C)c1)C(F)(F)F (stereo not drawn) here?
A: inactive

Q: For COc1ccc(OC)c(N2Cc3ccccc3C2=N)c1, which outcome is on record?
A: inactive

Q: Which outcome does the source give for CCOc1c(Cl)cc(CNC(C)C(O)c2ccccc2)cc1OC (stereo not drawn) here?
A: inactive

Q: Which outcome does the source give for Cc1cccc(N2CCc3c2nc2ccccc2c3N)c1 here?
A: inactive

Q: Which outcome does the source give for COc1ccc(C)cc1NC1=NC(C)(C)CS1 here?
A: inactive

Q: With N=c1n(CCO)c2ccccc2n1Cc1ccccc1 as the compound, how does the outcome read?
A: inactive

Q: With CCc1ccc(OCCCN=C(C)c2c(O)n(C)c(=O)n(C)c2=O)cc1 as the compound, how does the outcome read?
A: inactive

Q: Which outcome does the source give for O=C(CN1CCCC1)Nc1ccc(Cl)cc1C(=O)c1ccccc1 here?
A: inactive

Q: For O=C(c1ccc(Cl)cc1)C1CCCN(C2CCSCC2)C1 (stereo not drawn), which outcome is on record?
A: inactive

Q: Which outcome does the source give for Cc1ccc(C2CN(C)CC2C(=O)c2ccc(F)cc2)cc1 (stereo not drawn) here?
A: inactive

Q: Which outcome does the source give for O=C(Cc1ccccc1)N1CCN(Cc2cccc(Br)c2)CC1 here?
A: inactive

Q: Which outcome does the source give for Cc1cccc(N=Cc2c(O)n(-c3ccccc3C)c(=O)[nH]c2=O)c1 here?
A: inactive

Q: With CC(Cc1ccccc1Sc1ccccc1O)N(C)C (stereo not drawn) as the compound, how does the outcome read?
A: inactive

Q: With COc1ccc(OC)c(CN2CCCC(C(=O)c3sccc3C)C2)c1 (stereo not drawn) as the compound, how does the outcome read?
A: inactive

Q: With CCCCc1ncc(CN2CCCC(C(=O)c3ccc(SC)cc3)C2)[nH]1 (stereo not drawn) as the compound, how does the outcome read?
A: inactive
